# In PubChem BioAssay AID1036 (National Center for Advancing Translational Sciences (NCATS), 2008):
# Results filed as inconclusive are left out. Activity calls are given as the source filed them. Calls follow the shape of the full dose curve.
# Assay: NSCLC 1 Cell Viability Secondary Assay for qHTS Assay for Epigenetic Modulator
# Settings: NSCLC 1 cells viability, MTS absorbance, 4 days
# Text: NIH Molecular Libraries Screening Centers Network [MLSCN] NIH Chemical Genomics Center [NCGC] MLSCN Grant: 1 X01 MH079860-01 Assay Provider: Elisabeth D. Martinez, University of Texas SW Medical Center NCGC Assay Overview: This secondary assay characterizes selected actives identified in the qHTS of the Locus Derepression (LDR) assay (PubChem AID 597). The LDR assay detects the derepression of a GFP reporter that is stably integrated in a region of the genome of murine c127i mammary cells that is presumably silenced. Compounds that cause derepression of the locus to express GFP are identified by enumerating GFP positive cells using a laser-scanning microplate cytometer. Selected LDR actives were assayed for killing of NSCLC 1, a patient-derived nonsmall cell lung carcinoma line. Known epigenetic drugs, like histone deacetylase inhibitors, can block cancer cell growth. NSCLC 1 cell viability was measured using Cell Titer 96 AQueous One (Promega), an assay which detects the ability of metabolically active cells to reduce a tetrazolium salt substrate (MTS), into a soluble formazan product that can be measured by colorimetry.
# NCGC Assay Protocol Summary NSCLC 1 cells were plated in 96-well flat bottom tissue culture dishes (Corning) and grown overnight at 37 C and 5% CO2, then treated with compounds, incubated 4 days, and assayed for viability using the Cell Titer 96 AQueous One kit (Promega) according to the manufacturer's protocol. Absorbance at 490 nm and 650 nm (reference) was measured by a Spectra Max (Molecular Devices). Data were normalized to the untreated control (100% viability). Each cell line was tested in one or two independent assays, each containing 4 or 8 replicates. For further details, see R.L. Johnson, W. Huang, A. Jadhav, C.P. Austin, J. Inglese, E.D. Martinez, A Quantitative High-Throughput Screen Identifies Potential Epigenetic Modulators of Gene Expression, Analytical Biochemistry (2007), doi: 10.1016/j.ab.2007.12.028
SMILES,Potency,outcome
O=Nc1ccc(O)c2ncccc12,4000 nM (active),
O=C(CSc1cccc2cccnc12)NCc1ccccc1,,inactive
CC(C)C(=O)NC(c1ccco1)c1cc([N+](=O)[O-])c2cccnc2c1O (configuration not stated),8000 nM (active),
CN1C(=S)SC(c2ccccc2)N(C)C1c1ccccc1 (configuration not stated),,inactive
CC(/C=C/C(=O)NO)=C\[C@@H](C)C(=O)c1ccc(N(C)C)cc1,100 nM (active),
CC(C)C(=O)NC(c1ccco1)c1ccc2cccnc2c1O (configuration not stated),1000 nM (active),
CC(C)C(=O)NC(c1ccc(N(C)C)cc1)c1ccc2cccnc2c1O (configuration not stated),300 nM (active),
